From PubChem BioAssay
The source made the active and inactive calls.

Legend:
[1] = tested on: Plasmodium falciparum Sir2 (PF13_0152, Sir2A); test: Plasmodium falciparum Sir2A binding compounds – biochemical, small-molecule microarray, 635 nm fluorescence, primary screen (AID 1098); conditions: fluorescence 635 nm, higher = more signal;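 note: score merges spot fluorescence intensity with its signal-to-noise ratio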
[2] = probe aDKK1 binding to arrayed compounds – biochemical, biotinylated probe, 635/667 nm fluorescence, primary screen (AID 1099); conditions: small-molecule microarray, higher = more signal;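 note: score merges 667nm spot fluorescence with signal to noise across triplicate slides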
[3] = probe aCHRDL2 binding to arrayed compounds – biochemical, biotinylated probe, 635/667 nm fluorescence, primary screen (AID 1100); conditions: small-molecule microarray, higher = more signal
[4] = change in splice reporter luminescence, either direction, cell-based, HEK293, spliceosome inhibition project, primary screen (AID 1101); conditions: HEK293 splicing luciferase reporter, 24 h, higher = more signal, called active from +8 up or from −8 down;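 note: HEK293 cells carrying a splicing-competent luciferase reporter gene; test concentration not given here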
[5] = target: Fibroblast growth factor 10 (Homo sapiens) (UniProt O15520); test: compounds binding fibroblast growth factor 10 – biochemical, small-molecule microarray, 635 nm fluorescence, primary screen (AID 1102); conditions: FGF10 binding, fluorescence 635 nm, higher = more signal
[6] = tested on: glycogen synthase kinase-3 (GSK3A per assay name; protocol says GSK3B); test: compounds binding glycogen synthase kinase-3 – biochemical, small-molecule microarray, 635 nm fluorescence, GSK3A, primary screen (AID 1103); conditions: fluorescence 635 nm, higher = more signal; note: the record names both GSK3A and GSK3B
[7] = target: Epidermal growth factor receptor (Homo sapiens) (UniProt P00533); test: compounds binding epidermal growth factor receptor – biochemical, small-molecule microarray, 635 nm fluorescence, primary screen (AID 1104); conditions: EGFR binding, higher = more signal;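 note: score merges 667 nm emission intensity with spot signal to noise over triplicate slides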
[8] = target: Follistatin-related protein 3 (Homo sapiens) (UniProt O95633); test: compounds binding follistatin-related protein 3 – biochemical, small-molecule microarray, 635 nm fluorescence, primary screen (AID 1105); conditions: FSTL3 binding, higher = more signal;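 note: score merges emission near 667 nm and signal to noise per printed spot across three slides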
[9] = target: Dickkopf-related protein 1 (Homo sapiens) (UniProt O94907); test: small molecules binding DKK1 protein – biochemical, small-molecule microarray, 635 nm fluorescence scan, primary screen (AID 1106); conditions: higher = more signal;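 note: score merges emission near 667 nm with signal to noise over three replicate slides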
[10] = tested on: Inhibin beta A chain (activin A); test: small molecules binding activin A – biochemical, small-molecule microarray, 635 nm fluorescence scan, primary screen (AID 1107); conditions: INHBA, higher = more signal;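 note: mouse activin A protein probed at 4.33 µg/mL on printed slides; score merges bound-protein fluorescence near 667 nm with spot signal-to-noise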
[11] = tested on: Human papillomavirus type 1a protein E7 (residues 44-93); test: small molecules binding HPV E7 44-93 – biochemical, small-molecule microarray, residues 44-93, 635 nm fluorescence, primary screen (AID 1108); conditions: fluorescence 635 nm, higher = more signal;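 note: E7 fragment applied at 1 µg/mL in TBST for 1 h at 4 C; score combines spot fluorescence with its signal to noise ratio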
[12] = hepatitis C replication reporter changes, two-sided – Huh7 cells, luciferase reporter, HCV replication inhibitor project, primary screen (AID 1109); conditions: Huh7 HCV replicon luciferase reporter, 48 h; higher = more signal;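 note: huh7 hepatoma cells harbouring a luciferase neomycin HCV replicon reporter; luciferase luminescence as measure of HCV replicon replication; test concentration not given here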
[13] = target: Left-right determination factor 2 (Homo sapiens) (UniProt O00292); test: small molecules binding LEFTY2 protein – biochemical, small-molecule microarray, 635 nm fluorescence scan, primary screen (AID 1110); conditions: higher = more signal
[14] = target: Calmodulin-1 (Homo sapiens) (UniProt P0DP23); test: small molecules binding calmodulin-1 with EGTA – biochemical, small-molecule microarray, Cy5-labelled CALM1, profiling panel (AID 1111); conditions: Cy5-CALM1 binding fluorescence, higher = more signal;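 note: labelled calmodulin applied in Tris saline Tween buffer holding calcium plus EGTA and DTT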
[15] = target: Calmodulin-1 (Homo sapiens) (UniProt P0DP23); test: small molecules binding Ca-loaded calmodulin-1 – biochemical, small-molecule microarray, Cy5-labelled CALM1, plus calcium, artefact control for SMM control-protein annotation, profiling panel (AID 1112); conditions: Cy5-CALM1 binding fluorescence, higher = more signal;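 note: score merges spot fluorescence with signal to noise from triplicate slides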
[16] = probe aWnt5a binding to arrayed compounds – biochemical, biotinylated probe, 635/667 nm fluorescence, primary screen (AID 1113); conditions: small-molecule microarray, higher = more signal;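 note: score merges 667 nm fluorescence intensity with signal-to-noise per printed feature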
[17] = probe aShh binding to arrayed compounds – biochemical, biotinylated probe, 635/667 nm fluorescence, primary screen (AID 1114); conditions: small-molecule microarray, higher = more signal;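 note: probe is biotin-labelled aShh protein from a stem cell growth factor screen; measures binding of labelled protein to compounds printed on the slide; score merges feature fluorescence at 667 nm with signal-to-noise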
[18] = probe aNog binding to arrayed compounds – biochemical, biotinylated probe, 635/667 nm fluorescence, primary screen (AID 1115); conditions: small-molecule microarray, higher = more signal;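 note: probe is biotinylated aNog protein used at 0.15 µg/mL for 1 h at 4 C; z-score combines 667 nm fluorescence of each spot with its signal to noise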
[19] = target: Torsin-1A-interacting protein 1 (Homo sapiens) (UniProt Q5JTV8); test: compound microarray binding of lysate hLAP1 – cell lysate, small-molecule microarray, COS7 lysate, 635/667 nm fluorescence, primary screen (AID 1116); conditions: 635 nm fluorescence, higher = more signal
[20] = target: Alpha-bungarotoxin (Bungarus multicinctus) (UniProt P60615); test: compounds binding labelled alpha-BTX control protein – biochemical, small-molecule microarray, Alexa647 label, 635/667 nm fluorescence, artefact control for SMM control protein annotation, profiling panel (AID 1117); conditions: alpha-BTX-A647 binding fluorescence, higher = more signal
Chain of Alpha-bungarotoxin (Bungarus multicinctus) (P60615 whole entry, looked up): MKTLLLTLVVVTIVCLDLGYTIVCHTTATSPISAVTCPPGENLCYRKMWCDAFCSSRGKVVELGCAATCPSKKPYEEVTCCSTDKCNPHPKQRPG

Chain of Follistatin-related protein 3 (Homo sapiens) (O95633 whole entry, looked up): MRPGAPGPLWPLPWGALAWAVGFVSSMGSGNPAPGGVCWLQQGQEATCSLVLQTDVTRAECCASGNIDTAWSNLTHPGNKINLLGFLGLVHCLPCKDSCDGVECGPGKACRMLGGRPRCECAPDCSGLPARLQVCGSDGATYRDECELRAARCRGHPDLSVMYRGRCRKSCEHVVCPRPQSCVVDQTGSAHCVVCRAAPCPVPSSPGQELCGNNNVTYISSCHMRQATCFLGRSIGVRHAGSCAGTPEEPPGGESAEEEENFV
Chain of Left-right determination factor 2 (Homo sapiens) (O00292 whole entry, looked up): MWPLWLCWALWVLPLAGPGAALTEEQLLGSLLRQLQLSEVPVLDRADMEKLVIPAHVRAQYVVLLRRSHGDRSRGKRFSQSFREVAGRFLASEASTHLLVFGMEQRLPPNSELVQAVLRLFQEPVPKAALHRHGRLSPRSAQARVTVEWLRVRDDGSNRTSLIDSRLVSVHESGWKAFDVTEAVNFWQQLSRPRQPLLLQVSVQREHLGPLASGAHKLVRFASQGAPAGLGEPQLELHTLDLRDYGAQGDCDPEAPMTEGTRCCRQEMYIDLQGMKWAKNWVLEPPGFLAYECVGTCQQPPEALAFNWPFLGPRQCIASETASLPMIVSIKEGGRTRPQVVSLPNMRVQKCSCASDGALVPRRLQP
Chain of Epidermal growth factor receptor (Homo sapiens) (P00533 whole entry, looked up): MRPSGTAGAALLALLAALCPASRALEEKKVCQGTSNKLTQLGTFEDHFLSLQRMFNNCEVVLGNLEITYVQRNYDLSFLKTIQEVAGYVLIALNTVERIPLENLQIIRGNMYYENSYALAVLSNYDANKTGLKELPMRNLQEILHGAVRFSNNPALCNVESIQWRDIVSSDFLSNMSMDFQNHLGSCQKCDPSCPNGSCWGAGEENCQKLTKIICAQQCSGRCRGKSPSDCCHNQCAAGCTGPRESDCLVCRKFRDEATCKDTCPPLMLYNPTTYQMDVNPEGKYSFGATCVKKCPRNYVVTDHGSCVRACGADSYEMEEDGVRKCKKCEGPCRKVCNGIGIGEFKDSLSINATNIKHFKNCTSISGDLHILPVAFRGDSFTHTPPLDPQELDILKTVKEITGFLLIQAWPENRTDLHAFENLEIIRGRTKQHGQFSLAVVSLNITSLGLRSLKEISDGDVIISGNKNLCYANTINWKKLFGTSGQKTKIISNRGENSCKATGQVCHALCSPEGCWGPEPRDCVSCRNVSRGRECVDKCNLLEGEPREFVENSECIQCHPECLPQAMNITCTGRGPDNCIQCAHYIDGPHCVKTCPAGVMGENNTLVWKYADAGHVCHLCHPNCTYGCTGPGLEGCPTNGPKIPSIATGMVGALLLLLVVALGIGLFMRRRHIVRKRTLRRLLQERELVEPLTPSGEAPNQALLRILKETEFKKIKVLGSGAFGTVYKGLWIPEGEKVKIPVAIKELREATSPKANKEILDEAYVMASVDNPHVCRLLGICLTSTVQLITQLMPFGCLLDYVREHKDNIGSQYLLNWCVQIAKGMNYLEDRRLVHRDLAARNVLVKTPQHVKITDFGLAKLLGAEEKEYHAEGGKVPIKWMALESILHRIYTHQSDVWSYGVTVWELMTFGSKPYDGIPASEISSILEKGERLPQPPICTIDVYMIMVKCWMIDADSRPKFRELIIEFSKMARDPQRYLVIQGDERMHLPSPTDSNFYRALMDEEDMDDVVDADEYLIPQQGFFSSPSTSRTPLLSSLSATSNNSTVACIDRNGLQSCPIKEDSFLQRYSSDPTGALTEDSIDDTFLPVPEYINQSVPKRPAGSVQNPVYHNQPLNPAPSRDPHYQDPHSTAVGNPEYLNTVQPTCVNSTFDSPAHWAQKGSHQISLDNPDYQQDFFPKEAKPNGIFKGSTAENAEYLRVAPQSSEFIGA
Chain of Dickkopf-related protein 1 (Homo sapiens) (O94907 whole entry, looked up): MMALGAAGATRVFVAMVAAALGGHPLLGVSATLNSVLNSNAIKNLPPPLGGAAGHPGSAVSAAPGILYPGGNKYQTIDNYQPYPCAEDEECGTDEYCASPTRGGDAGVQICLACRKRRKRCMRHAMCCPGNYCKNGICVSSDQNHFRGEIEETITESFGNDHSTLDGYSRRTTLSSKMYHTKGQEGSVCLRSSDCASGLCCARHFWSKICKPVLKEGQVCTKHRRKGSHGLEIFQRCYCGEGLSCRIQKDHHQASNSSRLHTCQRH
Chain of Torsin-1A-interacting protein 1 (Homo sapiens) (Q5JTV8 whole entry, looked up): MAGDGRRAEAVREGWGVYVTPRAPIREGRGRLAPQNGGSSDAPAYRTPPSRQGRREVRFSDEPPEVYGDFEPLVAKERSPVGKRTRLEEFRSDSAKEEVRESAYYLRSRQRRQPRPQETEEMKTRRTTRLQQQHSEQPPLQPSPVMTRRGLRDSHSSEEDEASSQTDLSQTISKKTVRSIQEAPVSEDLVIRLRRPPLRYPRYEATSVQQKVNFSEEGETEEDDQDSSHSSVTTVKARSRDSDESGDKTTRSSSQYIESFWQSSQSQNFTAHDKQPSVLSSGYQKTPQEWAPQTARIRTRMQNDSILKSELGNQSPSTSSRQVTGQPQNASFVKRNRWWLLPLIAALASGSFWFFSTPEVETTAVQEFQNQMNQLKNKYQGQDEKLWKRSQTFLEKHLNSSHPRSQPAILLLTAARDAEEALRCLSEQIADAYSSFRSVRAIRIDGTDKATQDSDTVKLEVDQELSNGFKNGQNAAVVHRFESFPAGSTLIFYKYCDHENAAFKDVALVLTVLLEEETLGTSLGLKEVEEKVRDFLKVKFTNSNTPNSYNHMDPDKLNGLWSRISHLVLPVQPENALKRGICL
Chain of Fibroblast growth factor 10 (Homo sapiens) (O15520 whole entry, looked up): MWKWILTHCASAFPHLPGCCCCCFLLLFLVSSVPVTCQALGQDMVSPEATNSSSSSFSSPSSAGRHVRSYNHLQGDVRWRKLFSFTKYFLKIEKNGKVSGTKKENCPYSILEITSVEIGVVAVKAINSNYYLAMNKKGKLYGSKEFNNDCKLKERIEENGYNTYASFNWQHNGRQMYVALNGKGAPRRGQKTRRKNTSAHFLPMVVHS

Compound `C=CC[C@@H]1C=C[C@H](ON=C[C@@H](C)[C@H](OCc2ccccc2)C(C)C)[C@@H](CO)O1` has a composite z-score [1] of 1.07, a composite z-score [2] of -0.5 and a composite z-score [3] of -0.353. The z-score [4] was 0.305 (inactive), the composite z-score [5] was -0.483 and the composite z-score [6] was -0.363. For the same compound, the composite z-score [7] was -0.852, the composite z-score [8] was -0.568 and the composite z-score [9] was -0.189. For the same compound, the composite z-score [10] was -0.291, the composite z-score [11] was 0.0248 and the z-score [12] was -2.12. The composite z-score [13] was -0.0977, the composite z-score [14] was -1.07 and the composite z-score [15] was -0.0781. The composite z-score [16] was -0.101, the composite z-score [17] was -0.186 and the composite z-score [18] was -0.4. It also gave a composite z-score [19] of -0.159 and a composite z-score [20] of -0.901.

Compound `O=C1CCCC=C1C(O)CCCCBr` (stereo not given) has a composite z-score [1] of 1.09, a composite z-score [2] of 0.763 and a composite z-score [3] of 0.653. For the same compound, the z-score [4] was -0.793 (inactive), the composite z-score [5] was 0.404 and the composite z-score [6] was -0.115. For the same compound, the composite z-score [7] was 0.0038, the composite z-score [8] was 1.18 and the composite z-score [9] was 0.945. For the same compound, the composite z-score [10] was 1.26, the composite z-score [11] was 0.619 and the z-score [12] was -4.22. For the same compound, the composite z-score [13] was -0.0175, the composite z-score [14] was 1.35 and the composite z-score [15] was 0.403. It also gave a composite z-score [16] of -0.124, a composite z-score [17] of 0.191 and a composite z-score [18] of -0.438. For the same compound, the composite z-score [19] was 0.293 and the composite z-score [20] was 2.09.

`C#CCCCON=C1[C@H]2CCn3c(=O)n(C)c(=O)n3[C@H]2[C@H](O)[C@@H]2O[C@H]12` gave a composite z-score [1] of 0.325, a composite z-score [2] of -0.316 and a composite z-score [3] of -0.548. The z-score [4] was 0.0589 (inactive), the composite z-score [5] was 0.478 and the composite z-score [6] was 0.832. It also gave a composite z-score [7] of 0.719, a composite z-score [8] of 0.938 and a composite z-score [9] of 0.811. For the same compound, the composite z-score [10] was 0.213, the composite z-score [11] was 0.371 and the z-score [12] was 0.818. It also gave a composite z-score [13] of 0.503, a composite z-score [14] of -0.266 and a composite z-score [15] of -0.792. The composite z-score [16] was -0.0486, the composite z-score [17] was 0.0723 and the composite z-score [18] was 0.0762. The composite z-score [19] was 0.35 and the composite z-score [20] was 0.0727.

`COc1cccc([C@H]2Oc3ccc(OC)cc3C(=NO[C@@H]3O[C@H](COC(C)=O)[C@@H](OC(C)=O)[C@H](OC(C)=O)[C@H]3OC(C)=O)[C@@H]2O)c1` gave a composite z-score [1] of -0.531, a composite z-score [2] of 0.0366 and a composite z-score [3] of -0.0882. The z-score [4] was 0.598 (inactive), the composite z-score [5] was 0.261 and the composite z-score [6] was -0.157. For the same compound, the composite z-score [7] was 0.344, the composite z-score [8] was 0.0855 and the composite z-score [9] was 0.0647. The composite z-score [10] was -0.43, the composite z-score [11] was 0.104 and the z-score [12] was -1.12. The composite z-score [13] was 0.507, the composite z-score [14] was -0.446 and the composite z-score [15] was -0.552. The composite z-score [16] was 0.0206, the composite z-score [17] was 0.137 and the composite z-score [18] was 0.124. For the same compound, the composite z-score [19] was -0.178 and the composite z-score [20] was -0.275.

Work on `CCOC(=O)NN=C1C[C@@H](O)[C@@H](O)[C@@H]2[C@@H]3C(=O)N([C@@H](C)c4ccccc4)C(=O)[C@@H]3CC[C@H]12` yielded a composite z-score [1] of 0.209, a composite z-score [2] of -0.0719 and a composite z-score [3] of -0.183. The z-score [4] was -0.681 (inactive), the composite z-score [5] was 0.225 and the composite z-score [6] was 0.515. It also gave a composite z-score [7] of 0.308, a composite z-score [8] of 0.345 and a composite z-score [9] of 0.309. The composite z-score [10] was 0.121, the composite z-score [11] was 0.171 and the z-score [12] was -0.789. The composite z-score [13] was 0.0792, the composite z-score [14] was -0.258 and the composite z-score [15] was -0.453. For the same compound, the composite z-score [16] was -0.124, the composite z-score [17] was -0.117 and the composite z-score [18] was -0.287. It also gave a composite z-score [19] of 2.53 and a composite z-score [20] of -0.0914.
